Paper PMC12136788
In all, about 24,000 sequences were measured (“enrichment r”: median about 0.99, highest 2% from about 3.7 on). What follows is part of a selection rich in the highest values, with near analogues and random picks from the rest.

T1: UNK ZnF1-3 (human, UniProt Q9C0B0 31-174)
T1 sequence: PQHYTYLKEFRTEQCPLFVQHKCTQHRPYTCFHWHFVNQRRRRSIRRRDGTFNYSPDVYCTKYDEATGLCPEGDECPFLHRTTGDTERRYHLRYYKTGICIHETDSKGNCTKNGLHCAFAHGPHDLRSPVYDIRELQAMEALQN

B1: chr22:38201524:38201525:+_ENSG00000189060_ENST00000340857|hu_hu|FALSE|FALSE (ssRNA)
RNA: GGGAGUUCUACAGUCCGACGAUCCGCAGGGGCGGACGUGGAAUUCUCGGUCAUGGUGGCCUGUCUGGUCCGGCUGUUGAAGGCGCCUUCCAAAGGGCCAGCCCUCGUCGGAGGCUGAGCAAAGCCUGCCUCGGGAUCUGCUCCCAACAGAGGAUUGAGCAUCA
B2: chr16:17038481:17038482:+_ENSMUSG00000063358_ENSMUST00000069107|mus_mus|FALSE|FALSE (ssRNA)
RNA: GGGAGUUCUACAGUCCGACGAUCCUUGUCCUGACCAAUUUAAGAUCUGUAUCCUGGCUGGAAUCUAGCAGUCUCUUCAAAAAUGAGUUCUUUGAGCUUCUCCUUAGGUAAGUCGUCCAACUCCAUGUCAAACUUGAAUGGCGCCAACAGAGGAUUGAGCAUCA
B3: chr11:77336104:77336105:-_ENSG00000074201_ENST00000525064|hu_mus|hu_hu_hu_mus_False|48_108 (ssRNA)
RNA: GGGAGUUCUACAGUCCGACGAUCCUCGCACAUUGCAGUGAACAUCGCCUCCAAUGCUGACUUAUCACUGGGCACAAAUCGAAAUUCAGUAAUAGGUUCAACAUCAUCAUUGUCUUCCUCAUCUUCAUCAGAGAGAGGUUCUUUCAACAGAGGAUUGAGCAUCA
B4: 42454244_42454364_2548_CDS_ENSG00000166887_ENST00000318006|human|control|control (ssRNA)
RNA: GGGAGUUCUACAGUCCGACGAUCAUGGAGAAGGUUCUUGAGCACUUGAUUGAACCGUUUCUUUUGUGCAUUUUCUUCCAAGACCUUUUCCAGGAAGAUGCGUAUGUCAUUGAUCUGAGUGUUUGCUGGCAGAAGGUUGAGGGCCAACAGAGGAUUGAGCAUCA
B5: chr3:9412954:9412955:+_ENSG00000134077_ENST00000452837|hu_mus|hu_hu_hu_mus_False|1_78 (ssRNA)
RNA: GGGAGUUCUACAGUCCGACGAUCGGUUGAUAUCUCUUCUUUGAUGGCUGGAUUUUCAUAAUAAUCUAAGAUAUGUGAAUCUGAAGUGCUGCUGGCAUGCUUUUUCUUACCAUCUUUCUCAUCUGCUUUGUCUCCUUGUCCAUUCAACAGAGGAUUGAGCAUCA
B6: chr4:148551591:148551592:-_ENSMUSG00000063077_ENSMUST00000060537|mus_hu|mus_mus_mus_hu_False|1_48 (ssRNA)
RNA: GGGAGUUCUACAGUCCGACGAUCACCUGACAAAAUUAAAUAUCCCUGUAAAUUAGACAAUAAGCAGCAGGCAACAAAGUCUUUGCUUUGAAAUAUGUGCCAGGAAAAGUCAUCUUGUUUUUAGAUCUCAAGAGACACAACCAUCAACAGAGGAUUGAGCAUCA
B7: 110765750_110770449_1192_CDS_ENSG00000174437_ENST00000539276|human|control|control (ssRNA)
RNA: GGGAGUUCUACAGUCCGACGAUCCUCAUUAAGGGAACAAGUAUCACCUUCCACUCUGUCCAGAAUGAACAUCCUGCAGACUGACAUCUGGUUUGUUGUAAGUGUACCAGUCUUGUCUGAGCAGAUAACAGAAGUACAACCAAGCAACAGAGGAUUGAGCAUCA
B8: chr1:33860009:33860010:-_ENSMUSG00000042197_ENSMUST00000044455|mus_mus|motif|central (ssRNA)
RNA: GGGAGUUCUACAGUCCGACGAUCGCUGGAGAUAUCCCAAGGAACUGACGAGCUCUCACUUGGCCUAGAAUGAUGAAAUCGGAAACAACUCCUGGACUGCAGAUCACGUAUGACUCGGGACAUCUCAGCCACUUGUGUCUGGAGCAACAGAGGAUUGAGCAUCA
B9: chr7:141441981:141441982:+_ENSG00000106028_ENST00000265304|hu_mus|hu_hu_hu_mus_False|38_38 (ssRNA)
RNA: GGGAGUUCUACAGUCCGACGAUCCUCAUGUCUUACAAACUGACGAAAUACCUGUAACACAGGUCUUCGAAACAUGGCUUCUGUUUUUCUUACAACCAGUCUAAUCUGCUUUUCCUAAAGGAAAGAAAGAAAAGAGAAAAAUGACAACAGAGGAUUGAGCAUCA
B10: 32390341_32390461_6886_3pUTR_ENSMUSG00000053774_ENSMUST00000115151|mouse|control|control (ssRNA)
RNA: GGGAGUUCUACAGUCCGACGAUCACUUUAACCCAAGGAGGACCCAGAGGUUCAAGGUUAUGUUCAACUAACUACACAGUCACUGAAGAGGUCAGCCUGAUCCAGGACAACCAGGACUAGAUAAAGAAAACUUAUCUCAAAGAACAACAGAGGAUUGAGCAUCA
B11: 2840810_2840930_7205_3pUTR_ENSG00000087266_ENST00000503393|human|control|control (ssRNA)
RNA: GGGAGUUCUACAGUCCGACGAUCUGAGACCCUGUCUCAGAAAAAAAAAAAAAGAAAAGAAAAAGAAAAAGACAACAAGUUAAAAAAUGGGCAAAAGAUGAUAGACACUUCACAGGAGACAAAAUCAAAAUGGUUAAUAAAAACCAACAGAGGAUUGAGCAUCA
B12: 54532081_54532201_669_3pUTR_ENSMUSG00000073678_ENSMUST00000097739|mouse|control|control (ssRNA)
RNA: GGGAGUUCUACAGUCCGACGAUCGACUGAGCAGAGACAUAAAGAAAGCAAAAGAAACACCACAGGGAAGGUUUCAACUGUAGUAACCAGACAUCUACACCAAAAAUGGAUUGUGCAAAACAACUGAUUUUUUUUUUUUUUUUACAACAGAGGAUUGAGCAUCA
B13: chr3:148802587:148802588:-_ENSG00000071794_ENST00000310053|hu_mus|FALSE|FALSE (ssRNA)
RNA: GGGAGUUCUACAGUCCGACGAUCUCCAACAACUUGUCCUCUCAUAGUUCCAAAUAAAACCAAAUCUUGCUCUUCAUCACUCGUUAGGAAGUCAUCUGGAGGAAUAAUGUCUUGGAAUUCAAAAUGUGGCAAGAAAGUUGAGUACAACAGAGGAUUGAGCAUCA
B14: chr5:56189439:56189440:+_ENSG00000095015_ENST00000399503|hu_hu|FALSE|FALSE (ssRNA)
RNA: GGGAGUUCUACAGUCCGACGAUCAAAGACUGGAUGCUUCAGUAGCUCUCUUGAUGGAGGUCUGUCCUGAGGUUGAAGUUCUAAACAACGAAGAGCCACAUCUCGUAAACCAGGAGACAAAUGUGAAGGGAUCGAUGGAGCAGUCAACAGAGGAUUGAGCAUCA
B15: chr3:142455422:142455423:-_ENSMUSG00000004591_ENSMUST00000043812|mus_hu|FALSE|FALSE (ssRNA)
RNA: GGGAGUUCUACAGUCCGACGAUCGAAAAAACAAUAAAGUCAUAGAUUAGGAGAAAAAAAUAUAAAAUCAAACCAAACCAAAACAAACAAAAAACUACAGGCAAGUGGAAAGUCAUGGUUUGUAAAAAGACAACCCUAAAAGAGCAACAGAGGAUUGAGCAUCA
B16: chr14:52780626:52780627:-_ENSMUSG00000035726_ENSMUST00000046709|mus_mus|FALSE|FALSE (ssRNA)
RNA: GGGAGUUCUACAGUCCGACGAUCUGAGCACUGCACCACAUAUGGACUUGUAAGGAGGAAAAAAAAAAAAAAAAAAAAAAAAAAAACAGCCACGAGUGCCAGUGUUUGUCUUCUGAUGCAGCAAAAACAACCCCAGAAUGUGCACAACAGAGGAUUGAGCAUCA
B17: chr1:39494447:39494448:+_ENSG00000168653_ENST00000372967|hu_mus|hu_hu_hu_mus_False|98_98 (ssRNA)
RNA: GGGAGUUCUACAGUCCGACGAUCGCACCGAGCGGCGAUCUUGUAGGGCUGUUCUGCGCUUAGGAACAUAAAGUGCCGGUCCAGGCUGAUGCCCAGCUUUUUCUGUAUGUCAAGGAAAGGCAUGGCUCUGCAGUGCCCUUGUCACAACAGAGGAUUGAGCAUCA
B18: chr16:75674161:75674162:-_ENSG00000065427_ENST00000302445|hu_hu|motif|central (ssRNA)
RNA: GGGAGUUCUACAGUCCGACGAUCCCUACCUGCCACCUUUAAGGUGAUGUCAGUCAGGUGAUCCCCAGGCUGCAGGUGACGGUAUUUUUGGAUGAAGUCAGUGAGUGAGAUGUCUACAUGGAACUUGUGUGGGUAUGGGUCUUCCAACAGAGGAUUGAGCAUCA
B19: 76004153_76004273_12107_CDS_ENSMUSG00000022565_ENSMUST00000071869|mouse|control|control (ssRNA)
RNA: GGGAGUUCUACAGUCCGACGAUCCUUCAUGGCCUGGAAGAGGGAGAUGAGUUUCCCAGAGUAGGGGUCCUUGUAGCCAGUGACGGCACGCUCAGCUGACAGCAGCUUGUCCUUGAACUCGGGGCCCACAAUACCCAUACGAACCAACAGAGGAUUGAGCAUCA
B20: chr11:93905761:93905762:+_ENSMUSG00000020859_ENSMUST00000103168|mus_mus|motif|central (ssRNA)
RNA: GGGAGUUCUACAGUCCGACGAUCCGCUGGCACCCCGGUAGAAAUAGAAAAGUGCACAAGCAGCAAAACAGAGAGAGAUACGGAGAUCGCAGAAUUAAUGACCACCGCCCCGCCAACAAAGCCAAACACAAACAGCAGCAUGCACAACAGAGGAUUGAGCAUCA
B21: chr13:113691719:113691720:-_ENSMUSG00000016018_ENSMUST00000022281|mus_hu|FALSE|FALSE (ssRNA)
RNA: GGGAGUUCUACAGUCCGACGAUCGUAUUCACCAGAAGAAAUCCAUCGGAAAUCCUUCCCAUCAAAUUUGCGGGCAUUUGUAAAUAAAACAGUUCUAGCUGGCAUGUUAAUUCCCAUAGCAAAGGUCUCCGUGGCAAAUAAGGCCAACAGAGGAUUGAGCAUCA
B22: chr7:135612788:135612789:-_ENSG00000105887_ENST00000393085|hu_mus|FALSE|FALSE (ssRNA)
RNA: GGGAGUUCUACAGUCCGACGAUCGCCAAGAGGUGAAAACAAAGGUCUCAAAACACCCUGUUGCAUUAUAUUGACUCAUAGACUGAUCAUGUGCCUUCCACUUCCUAGCAGAAUGUCCAACUCUAUAGCUGCUUGGCCUUUUGGCAACAGAGGAUUGAGCAUCA

Target: T1, UNK ZnF1-3
Assay: nsRBNS (natural sequence RNA bind-n-seq); RBNS binding buffer (assumed for nsRBNS): 25 mM Tris pH 7.5, 150 mM KCl, 3 mM MgCl2, 0.01% Triton X-100, 500 ug/ml BSA, 20 U/ml SUPERase-In, 4 C; UNK is unkempt and MSI1 is Musashi-1; names of the RNAs are library labels; protein concentration not given here; high values mean tight binding

Binder	binding signal
B1	0.944 enrichment R
B2	0.719 enrichment R
B3	0.872 enrichment R
B4	1.14 enrichment R
B5	0.44 enrichment R
B6	1.29 enrichment R
B7	0.886 enrichment R
B8	0.781 enrichment R
B9	0.817 enrichment R
B10	1.33 enrichment R
B11	8.04 enrichment R
B12	4.75 enrichment R
B13	1.23 enrichment R
B14	1.08 enrichment R
B15	3.8 enrichment R
B16	12.8 enrichment R
B17	0.548 enrichment R
B18	0.761 enrichment R
B19	1.29 enrichment R
B20	2.32 enrichment R
B21	1.77 enrichment R
B22	1.02 enrichment R
